Inconclusive results are not listed. A number with no mark means an inactive call. The source made the active and inactive calls. Calls follow the shape of the dose curve; as a rule, active = well fitted curve in the direction sought with a large enough effect; inconclusive = small, poorly fitted or top-dose-only effect, or another doubt; inactive = no such curve, though single readings can be large; an effect the other way counts as inactive or inconclusive.

Our source for the Potency, max response and outcome values is PubChem BioAssay (NCATS).

The test system of one assay is TAB113. In words: qHTS profiling for inhibitors of Plasmodium falciparum proliferation (AID 504749). Also: nearly all actives have a fitted effect of over 60% in size. As to conditions: P. falciparum in erythrocytes, SYBR Green DNA, 72 h; series mostly up to 28.7 µM. The procedure, abridged: (§1)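 P. falciparum-infected erythrocytes (0.3% parasitemia, 2.5% hematocrit) incubated with compound 72 h at 37 C, 5% CO2. Parasite DNA detected by SYBR Green after lysis, overnight at room temperature; normalised to 0.29 uM artemisinin and DMSO.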
On the technique in general: Quantitative high-throughput screening tests each substance at several concentrations.

The test system of the next assay is TAB165. Described as above. The settings on record: P. falciparum in erythrocytes, SYBR Green DNA, 72 h; series mostly up to 28.7 µM. The procedure, abridged: as §1
For a further assay, the system named is W2. Described as above. The settings on record: P. falciparum in erythrocytes, SYBR Green DNA, 72 h; series mostly up to 28.7 µM. The procedure, abridged:
as §1

A further assay relates to HaCat. In words: Cytotoxic Profiling of Annotated Libraries Using Quantitative High-Throughput Screening (AID 1296008). Also: nearly all actives have a fitted effect of over 60% in size. As to max response: % is scaled to controls: 0 for no effect and ±100 for the full control effect. The settings on record: Five cell lines viability, CellTiter-Glo ATP luminescence, 48-72 h; max response: hits give low values. The procedure, abridged: (§2)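 Cells exposed to compounds for 48 or 72 hr at 37 degrees Celsius. Viability read as ATP-coupled luminescence with CellTiter-Glo after 10 min at room temperature.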
A general note: Cellular ATP, detected with luciferase, serves as a proxy for viable cell number.

The subject of the next assay is KB-3-1. Described as above. The settings on record: Five cell lines viability, CellTiter-Glo ATP luminescence, 48-72 h; max response: hits give low values. A digest of the protocol:
as §2

Assay [1] relates to NIH3T3. Described as above. As to conditions: Five cell lines viability, CellTiter-Glo ATP luminescence, 48-72 h; max response: hits give low values. A digest of the protocol:
as §2

The test system of another assay is MCC-13. In words: qHTS assay to identify novel small-molecules to repurpose for Merkel cell carcinoma treatment (AID 1296009). Also: nearly all actives have a fitted effect of over 60% in size. The settings on record: MCC and control cell lines, CellTiter-Glo viability, 72 h; series mostly up to 46 µM. A digest of the protocol:
(§3)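 Cells were treated for 72 hr at 37 degree celsius with compounds in 8- or 11-point dose response. Viability was read by CellTiter-Glo luminescence, normalized to no-cell (cytotoxicity) and DMSO controls.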

The next assay relates to MCC-26. Described as above. As to conditions: MCC and control cell lines, CellTiter-Glo viability, 72 h; series mostly up to 46 µM. A digest of the protocol: as §3
The subject of a further assay is MKL-1. The description is as above. The settings on record: MCC and control cell lines, CellTiter-Glo viability, 72 h; series mostly up to 46 µM. A digest of the protocol:
as §3

A further assay has as its system MKL-2. The assay is described as above. The settings on record: MCC and control cell lines, CellTiter-Glo viability, 72 h; series mostly up to 46 µM. A digest of the protocol: as §3
Assay [2] deals with NIH3T3. The description is as above. As to conditions: MCC and control cell lines, CellTiter-Glo viability, 72 h; at 44.8 µM (top of the series) unless noted. The procedure, abridged:
as §3

The subject of a further assay is UISO. Described as above. As to conditions: MCC and control cell lines, CellTiter-Glo viability, 72 h; series mostly up to 46 µM. A digest of the protocol: as §3
Another assay deals with WaGa. Described as above. As to conditions: MCC and control cell lines, CellTiter-Glo viability, 72 h; series mostly up to 46 µM. A digest of the protocol:
as §3

The next assay deals with C33A. In words: Primary qHTS to identify gynecologic anti-cancer compounds using libraries of approved drugs and bioactive compounds (AID 1345084). Also: nearly all actives have a fitted effect of over 55% in size. As to conditions: Gynecologic cancer cell panel viability, ATPlite luminescence, 48 h; series mostly up to 57.5 µM. A digest of the protocol: (§4)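 Cells, 1,000 per well, were allowed to settle for 16 h at 37 C before compound addition. Five concentrations were tested for 48 h, and viability was read by ATPlite luminescence after 15 min at room temperature.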

The next assay deals with CAOV3. The description is as above. The settings on record: Gynecologic cancer cell panel viability, ATPlite luminescence, 48 h; series mostly up to 57.5 µM. The procedure, abridged:
as §4

In the next assay the test system is CASKI. Described as above. As to conditions: Gynecologic cancer cell panel viability, ATPlite luminescence, 48 h; series mostly up to 57.5 µM. A digest of the protocol:
as §4

The subject of a further assay is CRL-7250. In words: Cytotoxic Profiling of Annotated Libraries Using Quantitative High-Throughput Screening (AID 1296008). Also: nearly all actives have a fitted effect of over 60% in size. As to max response: % is scaled to controls: 0 for no effect and ±100 for the full control effect. The settings on record: Five cell lines viability, CellTiter-Glo ATP luminescence, 48-72 h; max response: hits give low values. The procedure, abridged:
as §2

Another assay has as its system HEK293. Described as above. As to conditions: Five cell lines viability, CellTiter-Glo ATP luminescence, 48-72 h; max response: hits give low values. The procedure, abridged:
as §2
Potency is read from the fitted curve at half-maximal effect.

On to `CC(=O)Nc1c(I)cc(I)c(C(=O)O)c1I`, for which the Potency entry in the assay on TAB113, with TAB165, in the assay with W2, in the assay with MCC-13, in the assay on MCC-26 and in the assay on MKL-1 was “inactive” throughout. Moreover, the Potency entry in the assay with MKL-2, with UISO, in the assay on WaGa, in the assay on C33A, in the assay on CAOV3 and in the assay on CASKI was “inactive” in each case. For the same compound, the max response is 4.29% in the assay with HaCat and -17.1% in the assay on KB-3-1. The compound was classed as inactive with NIH3T3 [1] and with NIH3T3 [2].
In the case of `COc1cc(C=C2CCC/C(=C\c3ccc(O)c(OC)c3)C2=O)ccc1O`, the Potency in the assay on CRL-7250 is 15 µM (active); in the assay on NIH3T3 [1] it was 16.8 µM (active); in the assay with MCC-13 it was 26.6 µM (active); in the assay on MKL-1, 4.22 µM (active); with MKL-2, 2.99 µM (active); with UISO, 21.1 µM (active). Moreover, in the assay on WaGa, the Potency is 5.31 µM (active).
As to `COc1ccc(CCN2CCC(Nc3nc4ccccc4n3Cc3ccc(F)cc3)CC2)cc1`, the Potency with TAB113 is 3.98 µM (active); with TAB165, 2.82 µM (active); with W2, 3.01 µM (active); with HEK293, 9.44 µM (active); with NIH3T3 [1], 4.73 µM (active); with MCC-13, 23.7 µM (active). In addition, the Potency in the assay on MKL-2 is 13.3 µM (active); in the assay with WaGa, 21.1 µM (active).
`CCCCCCCCCCCCCCCC[N+](C)(C)CCN(Cc1ccc(OC)cc1)c1ncccn1`: the Potency in the assay on HEK293 was 9.44 µM (active); in the assay on MKL-1, 5.96 µM (active); in the assay with MKL-2 it was 2.37 µM (active); in the assay with UISO it was 10.6 µM (active); with WaGa it was 16.8 µM (active); in the assay on CAOV3 it was 17.8 µM (active). Besides, in the assay on KB-3-1, the max response is -4.99%.
Take `CC(C)=CCC1C(=O)N(c2ccccc2)N(c2ccccc2)C1=O`: the values for the max response in the assay on CRL-7250, in the assay on KB-3-1 and in the assay with NIH3T3 [1] were -25.1%, -9.06% and -29%, respectively. The Potency result in the assay with MCC-13, in the assay with MCC-26, with C33A and in the assay on CASKI was “inactive” throughout. In the assay with MKL-2, the Potency was 13.3 µM (active).
Consider `CC(=O)OCC(=O)[C@@]1(OC(C)=O)[C@@H](C)C[C@H]2[C@@H]3C[C@H](F)C4=CC(=O)C=C[C@]4(C)[C@@]3(F)[C@@H](O)C[C@@]21C`, for which the Potency result in the assay with TAB165, with MCC-13, in the assay on MKL-1, with MKL-2, with UISO and in the assay on WaGa was “inactive” throughout. In addition, the Potency result with C33A, with CAOV3 and with CASKI was “inactive” each time. Moreover, the Potency in the assay with W2 was 6.01 µM (active). Moreover, the compound was classed as inactive with CRL-7250. The max response in the assay on KB-3-1 was 6.89%; in the assay with NIH3T3 [1], -5%.
Consider `O=C(Nc1ccc(Oc2ccc(Cl)cc2)c(Cl)c1)c1cc(I)cc(I)c1O`, for which the Potency entry in the assay with TAB113, in the assay with MCC-13, in the assay with MCC-26, in the assay on MKL-1, with MKL-2 and with UISO was “inactive” throughout. The Potency entry with WaGa, with C33A, in the assay on CAOV3 and with CASKI was “inactive” each time. The max response in the assay on CRL-7250 is -12.5%; in the assay on HaCat, 1.19%; in the assay with NIH3T3 [1], 0.252%.
For the compound `O=C(COc1ccc(Cl)cc1)N1CCN(Cc2ccc3c(c2)OCO3)CC1`, the Potency result with TAB113, with TAB165, in the assay with W2, with MCC-13, in the assay on MCC-26 and in the assay with MKL-1 was “inactive” each time. Moreover, the Potency entry in the assay on UISO, in the assay with C33A and in the assay on CASKI was “inactive” each time. In addition, the max response with CRL-7250 is -27.2%; in the assay with KB-3-1, -11.1%; in the assay with NIH3T3 [1] it was 0.953%.
